Data as given in PubChem BioAssay AID1159580 (chemical genetic matrix, 2015).
Where “and” joins values, the source holds several entries; their conditions need not be identical. Equal entries are not always repeated. Among all 5,500 compounds or so, about 2,000 (36%) were called active. Not shown: some 18% with an inconclusive outcome. No stated cut-off is given here; in the data, active means normalized growth mostly below about 0.91 (no sharp cut-off); inconclusive means no clear call, values can overlap the other calls; inactive means mostly above about 0.92. This is one part of the list.

Assay: chemical genetic growth profiling, strain panel (AID 1159580);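 further: tested at 20 µM; growth read once vehicle control cultures reached saturation at 30 °C; 1 = growth at the plate median or of vehicle wells; lower values mean less growth of the strain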
Conditions: S. cerevisiae deletion strains, growth OD

Measured: normalized growth

CC1(C)S[C@@H]2C(N3C(=O)[C@@H](c4ccccc4)NC3(C)C)C(=O)N2[C@H]1C(=O)O (some centres not stated)
inactive: locus YAL021C, strain ccr4, active compounds read low 1.03 | locus YAL026C, strain drs2, active compounds read low 1.02 | locus YAL030W, strain snc1, active compounds read low 1 | locus YBL061C, strain skt5, active compounds read low 1.02 | locus YBR009C, strain hhf1, active compounds read low 1.03 | locus YBR021W, strain FUR4, active compounds read low 0.994 | locus YBR023C, strain chs3, active compounds read low 1.04 | locus YBR171W, strain sec66, active compounds read low 1.04 | locus YBR229C, strain ROT2, active compounds read low 1.01 | locus YBR231C, strain swc5, active compounds read low 0.975 | locus YBR279W, strain paf1, active compounds read low 1.02 | locus YCL011C, strain gbp2, active compounds read low 1.03 | locus YCL016C, strain dcc1, active compounds read low 1.06 | locus YCL029C, strain bik1, active compounds read low 1.02 | locus YCL061C, strain MRC1, active compounds read low 1.03 | locus YCL069W, strain vba3, active compounds read low 1.02 | locus YCR088W, strain abp1, active compounds read low 1.02 | locus YDL005C, strain med2, active compounds read low 1.02 | locus YDL035C, strain GPR1, active compounds read low 1 | locus YDL040C, strain nat1, active compounds read low 1.01 | locus YDL074C, strain BRE1, active compounds read low 1.02 | locus YDL101C, strain DUN1, active compounds read low 1.01 | locus YDL185W, strain tfp1, active compounds read low 1.02 | locus YDL192W, strain arf1, active compounds read low 1.03 | locus YDR001C, strain nth1, active compounds read low 1.01 | locus YDR069C, strain doa4, active compounds read low 0.977 | locus YDR101C, strain arx1, active compounds read low 1.01 | locus YDR137W, strain rgp1, active compounds read low 1.11 | locus YDR159W, strain sac3, active compounds read low 0.958 | locus YDR162C, strain NBP2, active compounds read low 1 | locus YDR195W, strain ref2 1.01 | locus YDR297W, strain sur2, active compounds read low 0.98 | locus YDR318W, strain mcm21, active compounds read low 1.02 | locus YDR334W, strain swr1, active compounds read low 1.02 | locus YDR335W, strain msn5, active compounds read low 0.989 | locus YDR388W, active compounds read low 1.03 | locus YDR392W, strain spt3, active compounds read low 0.952 | locus YDR502C, strain sam2, active compounds read low 1.03 | locus YEL003W, strain gim4, active compounds read low 1.02 | locus YEL037C, strain rad23, active compounds read low 1.02 | locus YEL061C, strain CIN8 (second series), active compounds read low 1.02 | locus YEL061C, strain CIN8, active compounds read low 1.01 | locus YER015W, strain faa2, active compounds read low 1 | locus YER016W, strain bim1, active compounds read low 1.01 | locus YER110C, active compounds read low 1.04 | locus YER111C, strain swi4, active compounds read low 1.03 | locus YER155C, strain BEM2 (second series), active compounds read low 0.975 | locus YER155C, strain BEM2, active compounds read low 1 | locus YER167W, strain BCK2, active compounds read low 1 | locus YFR010W, strain ubp6, active compounds read low 1.03 | locus YGL078C, strain dbp3, active compounds read low 1.03 | locus YGL086W, strain mad1, active compounds read low 0.996 | locus YGL167C, strain pmr1, active compounds read low 1.02 | locus YGL173C, strain kem1, active compounds read low 1.03 | locus YGL227W, strain vid30, active compounds read low 1.02 | locus YGL240W, strain doc1, active compounds read low 0.972 | locus YGL248W, strain PDE1, active compounds read low 1.01 | locus YGL253W, strain hxk2, active compounds read low 1.02 | locus YGR078C, strain PAC10, active compounds read low 1 | locus YGR135W, strain pre9, active compounds read low 1.04 | locus YGR252W, strain gcn5, active compounds read low 1.01 | locus YHR013C, strain ard1, active compounds read low 1.06 | locus YHR027C, strain rpn1, active compounds read low 1.02 | locus YHR030C, strain SLT2, active compounds read low 1.01 and 0.988 | locus YHR079C, strain IRE1 (second series), active compounds read low 1.02 | locus YHR079C, strain IRE1, active compounds read low 0.979 | locus YHR094C, strain hxt1, active compounds read low 1.03 | locus YHR129C, strain ARP1, active compounds read low 0.995 | locus YHR142W, strain chs7, active compounds read low 1.05 | locus YHR200W, strain rpn10, active compounds read low 1.03 | locus YIL066C, strain RNR3, active compounds read low 1 | locus YIL073C, strain SPO22, active compounds read low 1.06 | locus YIL125W, strain kgd1, active compounds read low 1.02 | locus YIR030C, strain dcg1, active compounds read low 1.03 | locus YJL092W, strain hpr5, active compounds read low 1.02 | locus YJL095W, strain BCK1 (second series), active compounds read low 0.987 | locus YJL095W, strain BCK1, active compounds read low 1.02 and 0.98 | locus YJL115W, strain asf1, active compounds read low 1.02 | locus YJL129C, strain trk1, active compounds read low 1.04 | locus YJL134W, strain LCB3, active compounds read low 1.01 | locus YJL154C, strain vps35, active compounds read low 1.02 | locus YJL164C, strain tpk1, active compounds read low 1.04 | locus YJL166W, strain qcr8, active compounds read low 1.02 | locus YJL168C, strain set2, active compounds read low 1.03 | locus YJL187C, strain SWE1 (second series), active compounds read low 1 | locus YJL187C, strain SWE1, active compounds read low 0.974 | locus YJR066W, strain TOR1, active compounds read low 0.944 | locus YKL009W, strain mrt4, active compounds read low 0.99 | locus YKL068W, active compounds read low 1.01 | locus YKL085W, strain MDH1 (second series), active compounds read low 1.02 | locus YKL085W, strain MDH1, active compounds read low 1.02 | locus YKL160W, strain elf1, active compounds read low 1.05 | locus YKR001C, strain vps1, active compounds read low 1.04 | locus YKR026C, strain gcn3, active compounds read low 1.02 | locus YKR091W, strain srl3, active compounds read low 1.02 | locus YLL001W, strain dnm1, active compounds read low 1.04 | locus YLL026W, active compounds read low 1.02 | locus YLL041C, strain sdh2, active compounds read low 1 | locus YLR027C, strain aat2, active compounds read low 1 | locus YLR039C, strain RIC1, active compounds read low 1.03 | locus YLR058C, strain SHM2, active compounds read low 1.01 | locus YLR102C, strain apc9, active compounds read low 1.03 | locus YLR113W, strain HOG1, active compounds read low 1 | locus YLR221C, strain rsa3, active compounds read low 1.03 | locus YLR258W, strain gsy2, active compounds read low 0.999 | locus YLR262C, strain YPT6 (second series), active compounds read low 1.11 | locus YLR262C, strain YPT6, active compounds read low 1.05 | locus YLR268W, strain sec22, active compounds read low 1.02 | locus YLR320W, strain mms22, active compounds read low 1.08 | locus YLR330W, strain CHS5, active compounds read low 1 | locus YLR342W, strain FKS1 (second series), active compounds read low 0.997 | locus YLR342W, strain FKS1, active compounds read low 1.03 | locus YLR357W, strain rsc2, active compounds read low 1.01 | locus YLR370C, strain arc18, active compounds read low 1 | locus YLR371W, strain rom2, active compounds read low 1.01 | locus YLR384C, strain iki3, active compounds read low 1.02 | locus YLR418C, strain cdc73, active compounds read low 1.03 | locus YML016C, strain PPZ1, active compounds read low 1.01 | locus YML032C, strain rad52, active compounds read low 1.02 | locus YML120C, strain ndi1, active compounds read low 1.05 | locus YML124C, strain tub3, active compounds read low 1.02 | locus YMR058W, strain fet3, active compounds read low 1.01 | locus YMR078C, strain ctf18, active compounds read low 1.03 | locus YMR125W, strain sto1, active compounds read low 1.03 | locus YMR129W, active compounds read low 1.02 | locus YMR205C, strain PFK2, active compounds read low 0.992 | locus YMR223W, strain ubp8, active compounds read low 1.04 | locus YMR231W, strain pep5, active compounds read low 1.02 | locus YMR263W, strain SAP30, active compounds read low 1 | locus YMR307W, strain GAS1, active compounds read low 1.01 | locus YNL067W, strain RPL9B, active compounds read low 1.01 | locus YNL071W, strain lat1, active compounds read low 1.03 | locus YNL183C, strain NPR1, active compounds read low 0.95 | locus YNL209W, strain ssb2, active compounds read low 1.02 | locus YNL233W, strain BNI4, active compounds read low 1 | locus YNL248C, strain rpa49, active compounds read low 1.03 | locus YNL250W, strain rad50, active compounds read low 1.05 | locus YNL271C, strain bni1, active compounds read low 1.04 | locus YNL298W, strain CLA4, active compounds read low 1.04 | locus YNL307C, strain MCK1, active compounds read low 1.03 | locus YNL322C, strain KRE1 (second series), active compounds read low 1.05 | locus YNL322C, strain KRE1, active compounds read low 1 | locus YNR049C, strain mso1, active compounds read low 0.993 | locus YNR052C, strain pop2, active compounds read low 1.02 | locus YOL006C, strain TOP1, active compounds read low 1.03 | locus YOL012C, strain htz1 0.716 | locus YOL147C, strain pex11, active compounds read low 1.03 | locus YOR001W, strain rrp6, active compounds read low 1.01 | locus YOR061W, strain CKA2, active compounds read low 1.01 | locus YOR069W, strain VPS5, active compounds read low 1 | locus YOR070C, strain gyp1, active compounds read low 1.03 | locus YOR080W, strain dia2, active compounds read low 1.05 | locus YOR083W, strain WHI5, active compounds read low 1.03 | locus YOR106W, strain vam3, active compounds read low 1.02 | locus YOR136W, strain idh2, active compounds read low 1.03 | locus YOR144C, strain elg1, active compounds read low 1.02 | locus YOR184W, strain ser1, active compounds read low 1.05 | locus YOR231W, strain MKK1, active compounds read low 0.997 | locus YOR265W, strain rbl2, active compounds read low 1.03 | locus YOR270C, strain vph1, active compounds read low 1.08 | locus YOR290C, strain snf2, active compounds read low 0.962 | locus YOR316C, strain cot1, active compounds read low 1.03 | locus YPL051W, strain arl3, active compounds read low 1.04 | locus YPL078C, strain atp4, active compounds read low 1.03 | locus YPL106C, strain sse1, active compounds read low 1.01 | locus YPL240C, strain hsp82, active compounds read low 0.985 | locus YPL256C, strain CLN2, active compounds read low 0.982 | locus YPR119W, strain clb2, active compounds read low 1.03 | locus YPR141C, strain kar3, active compounds read low 1.03 | locus YPR163C, strain tif3, active compounds read low 1.04 | locus YPR167C, strain met16, active compounds read low 1.02 | strain wtn01, active compounds read low 1.04
